Screens: PubChem, National Center for Advancing Translational Sciences (NCATS)
An excerpt weighted towards active compounds, which were near 10% of everything screened.
GLA spleen mod – qHTS Assay for Inhibitors and Activators of Human alpha-Galactosidase From Spleen Homogenate; Alpha-galactosidase A (Homo sapiens), P06280; human spleen homogenate, 4MU-alpha-Gal fluorescence, 40 min; Potency, µM (titrated, usually from 80 µM), most hits filed as inhibitors; actives 0.008% (n = 240,000); AID 2107, 2009
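Human spleen homogenate (1 ug) as enzyme source, 4-methylumbelliferyl-alpha-D-galactopyranoside 1 mM final, citrate/phosphate pH 5.0 with 0.01% Tween-20. Compounds 40 min at 37C, NaOH/glycine stop; fluorescence Ex 365/Em 440, Hill-fit AC50.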
HPGD inh – qHTS Assay for Inhibitors of HPGD (15-Hydroxyprostaglandin Dehydrogenase); actives 4.3% (n = 150,000); purified HPGD, NADH fluorescence kinetic, PGE2 substrate; 15-hydroxyprostaglandin dehydrogenase [NAD(+)] (Homo sapiens), P15428; Potency, µM, hits mostly inhibitors; active = well fitted inhibition curve with a large enough effect, not every such curve was filed as active; inconclusive = small, poorly fitted or top-dose-only effect, or another doubt; inactive = no such curve, though single readings can be large or run the other way
Target sequence (P15428 whole entry, looked up): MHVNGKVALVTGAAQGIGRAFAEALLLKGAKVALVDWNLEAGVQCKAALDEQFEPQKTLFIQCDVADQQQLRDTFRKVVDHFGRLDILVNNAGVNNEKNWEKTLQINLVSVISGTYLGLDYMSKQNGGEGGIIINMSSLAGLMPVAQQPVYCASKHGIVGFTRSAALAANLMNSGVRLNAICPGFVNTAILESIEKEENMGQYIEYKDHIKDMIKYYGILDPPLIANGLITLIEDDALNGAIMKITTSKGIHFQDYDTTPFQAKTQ
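20 nM HPGD preincubated 15 min at room temperature with compound in 50 mM Tris-HCl pH 8, 0.01% Tween 20. Started with 1 mM NAD+ and 30 uM prostaglandin E2; NADH fluorescence (360/450 nm) read 5 times over 30-s intervals, last minus first.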
12-hLO inh – qHTS Assay for Inhibitors of 12-hLO (12-human lipoxygenase) | Polyunsaturated fatty acid lipoxygenase ALOX12 (Homo sapiens), P18054 | purified 12-hLO, xylenol orange hydroperoxide absorbance | Potency, µM (series often up to 57.1 µM), actives largely listed as inhibitors | actives 0.12% (n = 150,000) | AID 1452, 2008; also: nearly all actives have a fitted effect of over 55% in size
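150 nM 12hLO, 25 mM Hepes pH 7.0 + 0.01% Triton X-100; cpd preinc 15 min RT; 40 uM arachidonic acid, 30 min RT; Fe-XO 30 min; A573/A405 ratio as read-out.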
ALDH1A1 inh – qHTS Assay for Inhibitors of Aldehyde Dehydrogenase 1 (ALDH1A1); Aldehyde dehydrogenase 1A1 (Homo sapiens), P00352; Purified ALDH1A1, NADH fluorescence, propionaldehyde substrate; Potency, µM (titrated, usually from 75.3 µM), actives largely listed as inhibitors; actives 7.3% (n = 220,000); active = well fitted inhibition curve with a large enough effect, not every such curve was filed as active; inconclusive = small, poorly fitted or top-dose-only effect, or another doubt; inactive = no such curve, though single readings can be large or run the other way
GLA inh pH 4.5 – qHTS Assay for Inhibitors of Human alpha-Galactosidase at pH 4.5; purified enzyme, 4-MU-alpha-Gal fluorescence, pH 4.5; activity change, negative = inhibition, % at 105 µM; 230,000 tested, under 10 active
Target sequence (P06280 whole entry, looked up): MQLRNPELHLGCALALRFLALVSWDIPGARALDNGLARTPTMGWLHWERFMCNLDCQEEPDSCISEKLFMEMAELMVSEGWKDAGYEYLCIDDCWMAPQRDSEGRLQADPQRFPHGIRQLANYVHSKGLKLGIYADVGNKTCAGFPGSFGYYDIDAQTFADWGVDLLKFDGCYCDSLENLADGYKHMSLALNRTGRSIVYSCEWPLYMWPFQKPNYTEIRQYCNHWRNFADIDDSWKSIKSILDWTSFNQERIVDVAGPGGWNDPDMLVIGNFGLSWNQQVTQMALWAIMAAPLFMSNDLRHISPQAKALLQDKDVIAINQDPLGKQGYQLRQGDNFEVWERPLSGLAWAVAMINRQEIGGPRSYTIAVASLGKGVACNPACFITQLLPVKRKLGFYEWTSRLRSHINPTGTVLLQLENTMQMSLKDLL
PNC assembly inh – High Content Assay for Compounds that inhibit the Assembly of the Perinucleolar Compartment; PC3M PTB-GFP, PNC prevalence imaging, 16 h; active compounds read low; activity change (PNC), negative = inhibition, % at 10 µM; actives 3.1% (n = 140,000); AID 2417, 2010;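 active = readout at or below -70, meaning at least 70% loss of cells showing the perinucleolar compartment, a nuclear body marking cancer cells; inconclusive = readout between -30 and a set limit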
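Read-out is percentage of cells bearing a perinucleolar compartment, from automated 20x imaging of fixed, Hoechst-stained PC3M PTB-GFP cells. Cells were seeded 4 h, then exposed 16 h to compound (23 nl of library stock) in duplicate plates.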
Each line names hits and unclear results; the compound was inactive in the other large screens; ! = not confirmed by another sample. Unless noted, calls follow the shape of the dose curve; as a rule, active = well fitted curve in the direction sought with a large enough effect; inconclusive = small, poorly fitted or top-dose-only effect, or another doubt; inactive = no such curve, though single readings can be large; an effect the other way counts as inactive or inconclusive.

Cc1nn(-c2ccccc2)c2c1C(c1ccc(Br)s1)C(C#N)=C(N)O2 (configuration not stated)	ALDH1A1 inh 3.2µM (no result: HPGD inh, 12-hLO inh, PNC assembly inh)
CCN(CCO)C1CC(=O)N(c2ccccc2C)C1=O (configuration not stated)	ALDH1A1 inh 3.5µM, PNC assembly inh inconclusive
Cc1ncsc1CCC(=O)N1CCCC(C(=O)c2ccc3c(c2)OCO3)C1 (configuration not stated)	ALDH1A1 inh inconclusive (no result: HPGD inh, 12-hLO inh, PNC assembly inh)
Cc1ccc(NS(=O)(=O)c2ccc(C(=O)N3CCCN(C)CC3)cc2)cc1	PNC assembly inh -100.0
CN1CCN(S(=O)(=O)c2ccc(Sc3nnnn3-c3ccccc3)c([N+](=O)[O-])c2)CC1	none
COC(=O)C1=COC(O[C@H]2OC(CO)[C@H](O)C(O)C2O)[C@H]2C1C(=O)C[C@@H]2C (some centres not stated)	none (no result: 12-hLO inh, PNC assembly inh)
COc1ccccc1NC(=O)c1ccc(NC(=O)COC(=O)C(C)C)cc1	ALDH1A1 inh 0.89µM
CCOC(=O)N/N=C1/C[C@@H](O)[C@@H](O)[C@@H]2[C@@H]3C(=O)N(Cc4ccccc4)C(=O)[C@H]3CC[C@H]12	none (no result: HPGD inh, 12-hLO inh, GLA inh pH 4.5, PNC assembly inh)
O=P(c1ccccc1)(c1ccccc1)c1nc(-c2ccccc2)oc1NCc1ccccc1	ALDH1A1 inh inconclusive (no result: HPGD inh, 12-hLO inh, PNC assembly inh)
CCOc1ccccc1NC(=O)CN(c1ccc(C)cc1)S(=O)(=O)c1c(C)noc1C	PNC assembly inh -132
O=C(NCc1ccccc1)c1ccc(-c2ccccc2C(F)(F)F)o1	HPGD inh 31.6µM!, ALDH1A1 inh 25.1µM!, PNC assembly inh -84.2
CC1=CC(C)(C)N2C(=O)C(=Nc3ccc(O)cc3)c3cccc1c32	none (no result: HPGD inh, 12-hLO inh, ALDH1A1 inh, PNC assembly inh)
COc1ccc(CNC(=S)Nc2ccc(S(N)(=O)=O)cc2)cc1	ALDH1A1 inh 28µM (no result: HPGD inh, 12-hLO inh, PNC assembly inh)
CCN(CC)c1ccc(/C=C2\C(=O)c3ccc(C(=O)O)cc3C2=O)cc1	HPGD inh 2.82µM, ALDH1A1 inh 3.16µM, PNC assembly inh inconclusive
COc1cc(NC(=O)C2CCCN(S(=O)(=O)c3cccc4nsnc34)C2)cc(OC)c1 (configuration not stated)	none
CCCCc1nc(NCCN2CCOCC2)c(C#N)c2c1COC(C)(C)C2	ALDH1A1 inh 11µM
O=C(CSc1nc2ccccc2c(=O)n1CCC(=O)N1CCCCC1)NCc1ccccc1	ALDH1A1 inh 8.91µM, PNC assembly inh inconclusive
CC(C)CCN1C(=O)c2ccc(C(=O)NCc3ccco3)cc2C1=O	ALDH1A1 inh 11µM, PNC assembly inh inconclusive
CO[C@]1(C)C[C@H]2O[C@]1(C)n1c3ccccc3c3c4c(c5c6ccccc6n2c5c31)C(=O)N(C)C4	none (no result: HPGD inh, 12-hLO inh, ALDH1A1 inh, GLA inh pH 4.5, PNC assembly inh)
CSc1nc(N)nc(SCC(=O)CC(=O)OC(C)C)c1C#N	none
O=C(CCNS(=O)(=O)c1cccs1)NC1CCN(Cc2ccccc2)CC1	none (no result: HPGD inh, 12-hLO inh, PNC assembly inh)
Cc1ccc([N+](=O)[O-])cc1NC(=O)C[n+]1ccccc1	none (no result: HPGD inh, 12-hLO inh, PNC assembly inh)
COc1cccc(CS(=O)(=O)c2ccccc2)c1	none (no result: 12-hLO inh, PNC assembly inh)
CN(c1cccc(NC(=O)CN(c2ccc(Cl)c(Cl)c2)S(=O)(=O)c2ccccc2)c1)S(C)(=O)=O	PNC assembly inh -100
CCN(CC)C1CC(=O)N(c2cccc(C)c2)C1=O (configuration not stated)	ALDH1A1 inh 3.5µM
COCCCn1c(SCC(=O)NC2CCCC2)nnc1-c1ccco1	ALDH1A1 inh 13µM, PNC assembly inh -107
CCCc1cc(=O)[nH]c(SCC(=O)Nc2ncc(S(=O)(=O)c3ccc([N+](=O)[O-])cc3)s2)n1	none (no result: HPGD inh, 12-hLO inh, ALDH1A1 inh, PNC assembly inh)
O=c1cc(O)n(-c2ccc(F)cc2)c(=S)[nH]1	HPGD inh 28µM
Cc1ccc(/C=C/C(=O)c2ccc(C)cc2)cc1	none
Cc1ccc(Cn2nnnc2CN2CCC(NC(=O)c3ccc(Br)cc3)CC2)cc1	none
CC1CCCCN1C(=O)Cc1ccc(Cl)cc1 (configuration not stated)	HPGD inh 11.2µM
CCN1CCN(c2cc3c(cc2F)c(=O)c(C(=O)O)cn3C2CC2)CC1	HPGD inh inconclusive, ALDH1A1 inh inconclusive, PNC assembly inh -114.6
CCSc1nc2c(c(=O)[nH]1)C(c1ccc(C)cc1)C1=C(CCCC1=O)N2 (configuration not stated)	none (no result: HPGD inh, 12-hLO inh, PNC assembly inh)
COc1ccc(CNC(=O)CN(c2ccc(OC)cc2)S(=O)(=O)c2c(C)nn(C)c2C)cc1	none
COc1ccc(NC(=O)N2CCc3nc(COc4ccccc4)c4c(c3C2)CO[C@@H](C)C4)cc1	none (no result: PNC assembly inh)
O=C(CNS(=O)(=O)c1cccc2nsnc12)NC1CCCCC1	PNC assembly inh -111.0
CCC(C)NC(=O)CSc1nc2cc3c(cc2c(=O)n1Cc1ccco1)OCO3 (configuration not stated)	ALDH1A1 inh inconclusive (no result: HPGD inh, 12-hLO inh, PNC assembly inh)
CCOc1ccc2nc(SC3CC(=O)N(c4ccccc4)C3=O)sc2c1 (configuration not stated)	ALDH1A1 inh 14.1µM
C=CCn1c(Cc2ccccc2)n[nH]c1=S	none (no result: HPGD inh, 12-hLO inh, PNC assembly inh)
CCOC(=O)C1=C(c2ccccc2)OC(N)=C(C#N)C1c1ccc(Br)s1 (configuration not stated)	none
Cc1ccc(S(=O)(=O)N/N=C\c2ccc([N+](=O)[O-])o2)cc1	ALDH1A1 inh inconclusive, PNC assembly inh -112.1
CS(=O)(=O)Nc1cccc(-c2ccc3ncnc(Nc4ccccc4)c3c2)c1	none (no result: HPGD inh, 12-hLO inh, GLA inh pH 4.5, PNC assembly inh)
COc1ccc(C(=O)N2CCC3(CC2)CCN(C(c2ccccc2)c2ccccc2)CC3)cc1	none (no result: GLA inh pH 4.5, PNC assembly inh)
CC(C)CCn1c(Sc2nc3ccccc3s2)nc2c1c(=O)[nH]c(=O)n2C	ALDH1A1 inh 11µM, PNC assembly inh inconclusive (no result: HPGD inh)
COc1ccc(N2C(=O)C3C4C=CC(C4)C3C2=O)c(OC)c1 (configuration not stated)	none
O=C(COc1cccnc1[N+](=O)[O-])N1CCN(S(=O)(=O)c2ccc3ccccc3c2)CC1	ALDH1A1 inh 16µM, PNC assembly inh inconclusive
[O-]/[N+](=C\c1ccncc1)c1ccccc1	ALDH1A1 inh 15µM
O=C(CCC(=O)N1CCN(S(=O)(=O)c2ccc3ccccc3c2)CC1)Nc1cc(Cl)cc(Cl)c1	none (no result: HPGD inh, 12-hLO inh, PNC assembly inh)
CCCC/C=C/C(NC(=O)c1ccccc1)c1ccccc1 (configuration not stated)	ALDH1A1 inh inconclusive (no result: PNC assembly inh)
Cc1cc(C=O)c(C)n1-c1ccc(N2CCOCC2)c([N+](=O)[O-])c1	ALDH1A1 inh 2.5µM (no result: HPGD inh, 12-hLO inh, PNC assembly inh)
Cc1ccccc1NC(=O)CSC(N)=O	HPGD inh inconclusive, ALDH1A1 inh 0.79µM
